{
  "source": "the supplement of paper PMC10849652",
  "note": "The full data set covers some 7,900 targets. This sample favours those with a hit. About 0.6% of all pairs of compound and target were hits. Unmarked numbers belong to inactive results.",
  "data": [
    {"compound": "Cc1nc(Nc2n[nH]c3c2CN(C(=O)N[C@H](CN(C)C)c2ccccc2)C3(C)C)c2sccc2n1", "assay": "log2 fold change, soluble protein after heating vs DMSO (PISA); higher = thermal stabilisation; K562 cells, 10 uM, 30 min; active = over 0.2 and 3.5 SD of the protein, either way, in both replicates (recomputed)", "procedure,_shortened": "(§1)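 K562 cells at 2×10^6 cells/mL were treated with 10 μM compound for 30 min. Aliquots were heated for 3 min across 48°C-58°C, pooled, and extracted in PBS with 0.5% NP-40 at 4°C; soluble protein was the supernatant after 21,000xg for 90 min. Soluble protein was quantified by TMTpro 16plex LC-MS/MS with channel sums equalised, and reported as log2 fold change in thermal stability against DMSO controls, with values from duplicates.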", "values": [
      {"target": "TMEM8A (UniProt Q9HCN3)", "log2 fold change": 0.071},
      {"target": "UBAP2L isoform 1 (UniProt Q14157)", "sequence (Q14157 whole entry, looked up)": "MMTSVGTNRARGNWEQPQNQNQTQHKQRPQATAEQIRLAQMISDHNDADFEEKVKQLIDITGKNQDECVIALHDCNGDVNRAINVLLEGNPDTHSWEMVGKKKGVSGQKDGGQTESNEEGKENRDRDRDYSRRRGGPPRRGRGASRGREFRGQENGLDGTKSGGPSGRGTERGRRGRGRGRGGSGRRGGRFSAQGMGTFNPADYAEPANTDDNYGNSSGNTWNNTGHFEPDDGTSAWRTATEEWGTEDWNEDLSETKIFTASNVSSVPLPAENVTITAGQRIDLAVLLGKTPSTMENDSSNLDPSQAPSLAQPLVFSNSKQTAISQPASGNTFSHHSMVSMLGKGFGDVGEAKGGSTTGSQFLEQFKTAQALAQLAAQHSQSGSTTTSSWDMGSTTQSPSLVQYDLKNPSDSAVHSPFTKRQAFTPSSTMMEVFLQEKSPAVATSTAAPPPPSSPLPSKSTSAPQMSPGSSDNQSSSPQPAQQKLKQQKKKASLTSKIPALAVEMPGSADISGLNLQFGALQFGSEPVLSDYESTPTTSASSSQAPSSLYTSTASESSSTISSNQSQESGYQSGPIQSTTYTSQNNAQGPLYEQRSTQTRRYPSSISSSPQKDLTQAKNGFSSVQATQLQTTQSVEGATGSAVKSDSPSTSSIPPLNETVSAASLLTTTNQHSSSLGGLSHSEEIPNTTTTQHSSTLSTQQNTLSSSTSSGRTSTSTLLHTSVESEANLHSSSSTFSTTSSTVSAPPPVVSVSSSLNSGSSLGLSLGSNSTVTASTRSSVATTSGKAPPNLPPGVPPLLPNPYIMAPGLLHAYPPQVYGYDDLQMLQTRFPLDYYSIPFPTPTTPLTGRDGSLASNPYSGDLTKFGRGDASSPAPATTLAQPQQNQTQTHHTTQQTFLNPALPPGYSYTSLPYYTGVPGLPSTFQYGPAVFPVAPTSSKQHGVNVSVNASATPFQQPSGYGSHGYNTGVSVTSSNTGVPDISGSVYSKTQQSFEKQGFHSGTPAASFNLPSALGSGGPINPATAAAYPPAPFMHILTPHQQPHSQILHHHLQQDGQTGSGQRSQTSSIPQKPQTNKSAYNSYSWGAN", "log2 fold change": -0.134},
      {"target": "UBE4A isoform 2 (UniProt Q14139)", "log2 fold change": -0.162},
      {"target": "XPNPEP1 isoform 3 (UniProt Q9NQW7)", "log2 fold change": 0.014},
      {"target": "UTP14A (UniProt Q9BVJ6)", "log2 fold change": -0.009},
      {"target": "VAMP7 (UniProt P51809)", "log2 fold change": -0.04},
      {"target": "WDR4 (UniProt P57081)", "sequence (P57081 whole entry, looked up)": "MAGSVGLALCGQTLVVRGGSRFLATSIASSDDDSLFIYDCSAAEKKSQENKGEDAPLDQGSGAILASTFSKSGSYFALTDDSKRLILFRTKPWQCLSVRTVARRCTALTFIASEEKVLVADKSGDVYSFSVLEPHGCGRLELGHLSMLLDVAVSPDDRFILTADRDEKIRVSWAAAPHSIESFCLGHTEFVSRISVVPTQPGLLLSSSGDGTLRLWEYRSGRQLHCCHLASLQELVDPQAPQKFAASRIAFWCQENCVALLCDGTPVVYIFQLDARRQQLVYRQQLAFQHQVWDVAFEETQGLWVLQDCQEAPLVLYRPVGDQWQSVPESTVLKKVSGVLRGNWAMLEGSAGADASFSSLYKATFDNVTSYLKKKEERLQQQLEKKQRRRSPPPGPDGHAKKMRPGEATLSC", "log2 fold change": 0.005},
      {"target": "TOP2A isoform 4 (UniProt P11388)", "log2 fold change": 0.033},
      {"target": "UBA1 (UniProt P22314)", "sequence (P22314 whole entry, looked up)": "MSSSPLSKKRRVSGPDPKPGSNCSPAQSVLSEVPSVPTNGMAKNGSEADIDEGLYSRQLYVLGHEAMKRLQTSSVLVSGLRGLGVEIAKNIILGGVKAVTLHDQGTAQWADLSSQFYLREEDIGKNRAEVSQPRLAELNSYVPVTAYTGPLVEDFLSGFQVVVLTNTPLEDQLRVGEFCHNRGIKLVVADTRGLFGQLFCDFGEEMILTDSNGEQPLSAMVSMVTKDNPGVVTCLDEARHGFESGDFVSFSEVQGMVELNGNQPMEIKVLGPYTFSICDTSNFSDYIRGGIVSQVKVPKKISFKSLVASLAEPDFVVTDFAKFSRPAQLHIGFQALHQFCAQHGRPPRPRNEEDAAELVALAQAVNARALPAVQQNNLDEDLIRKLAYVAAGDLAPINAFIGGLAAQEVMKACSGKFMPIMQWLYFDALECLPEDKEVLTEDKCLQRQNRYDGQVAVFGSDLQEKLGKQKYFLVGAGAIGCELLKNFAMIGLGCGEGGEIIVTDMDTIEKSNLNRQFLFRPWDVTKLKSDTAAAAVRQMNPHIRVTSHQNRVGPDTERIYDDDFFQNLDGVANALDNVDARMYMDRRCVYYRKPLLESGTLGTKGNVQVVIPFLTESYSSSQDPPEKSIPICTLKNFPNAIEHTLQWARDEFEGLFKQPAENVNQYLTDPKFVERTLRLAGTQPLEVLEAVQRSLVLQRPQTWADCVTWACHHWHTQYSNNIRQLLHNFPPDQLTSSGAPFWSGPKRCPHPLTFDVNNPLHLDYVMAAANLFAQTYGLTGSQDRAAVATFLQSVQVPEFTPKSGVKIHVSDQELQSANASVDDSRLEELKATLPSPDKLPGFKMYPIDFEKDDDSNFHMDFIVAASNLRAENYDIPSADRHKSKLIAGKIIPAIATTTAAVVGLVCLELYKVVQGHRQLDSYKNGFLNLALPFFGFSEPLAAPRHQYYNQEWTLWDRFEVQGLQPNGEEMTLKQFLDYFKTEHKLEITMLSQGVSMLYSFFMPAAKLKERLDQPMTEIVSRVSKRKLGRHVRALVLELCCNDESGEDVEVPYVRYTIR", "log2 fold change": -0.062},
      {"target": "WDHD1 (UniProt O75717)", "log2 fold change": -0.12},
      {"target": "WDR61 (UniProt Q9GZS3)", "log2 fold change": 0.029},
      {"target": "VTI1A (UniProt Q96AJ9)", "sequence (Q96AJ9 whole entry, looked up)": "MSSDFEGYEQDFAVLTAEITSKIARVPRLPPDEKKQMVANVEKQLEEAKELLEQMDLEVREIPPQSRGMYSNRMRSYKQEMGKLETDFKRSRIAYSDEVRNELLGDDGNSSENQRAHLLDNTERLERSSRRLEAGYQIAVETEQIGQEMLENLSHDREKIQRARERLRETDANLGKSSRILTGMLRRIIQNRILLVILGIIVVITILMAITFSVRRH", "log2 fold change": -0.001},
      {"target": "VPS8 (UniProt Q8N3P4)", "log2 fold change": -0.018},
      {"target": "USO1 isoform 2 (UniProt O60763)", "log2 fold change": -0.024},
      {"target": "TSFM (UniProt P43897)", "sequence (P43897 whole entry, looked up)": "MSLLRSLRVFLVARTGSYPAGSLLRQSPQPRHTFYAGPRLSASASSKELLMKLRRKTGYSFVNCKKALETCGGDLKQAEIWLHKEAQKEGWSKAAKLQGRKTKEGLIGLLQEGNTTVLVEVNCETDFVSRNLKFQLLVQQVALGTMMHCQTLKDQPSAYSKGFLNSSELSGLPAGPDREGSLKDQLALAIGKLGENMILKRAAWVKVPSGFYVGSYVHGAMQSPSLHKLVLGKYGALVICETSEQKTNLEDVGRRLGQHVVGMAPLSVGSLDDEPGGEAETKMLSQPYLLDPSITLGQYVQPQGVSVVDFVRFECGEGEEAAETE", "log2 fold change": -0.217},
      {"target": "TMEM9 (UniProt Q9P0T7)", "log2 fold change": -0.022},
      {"target": "UBAP1 isoform 4 (UniProt Q9NZ09)", "log2 fold change": -0.15},
      {"target": "VPS50 (UniProt Q96JG6)", "log2 fold change": -0.077},
      {"target": "UNC119B (UniProt A6NIH7)", "log2 fold change": -0.077},
      {"target": "XPO6 (UniProt Q96QU8)", "sequence (Q96QU8 whole entry, looked up)": "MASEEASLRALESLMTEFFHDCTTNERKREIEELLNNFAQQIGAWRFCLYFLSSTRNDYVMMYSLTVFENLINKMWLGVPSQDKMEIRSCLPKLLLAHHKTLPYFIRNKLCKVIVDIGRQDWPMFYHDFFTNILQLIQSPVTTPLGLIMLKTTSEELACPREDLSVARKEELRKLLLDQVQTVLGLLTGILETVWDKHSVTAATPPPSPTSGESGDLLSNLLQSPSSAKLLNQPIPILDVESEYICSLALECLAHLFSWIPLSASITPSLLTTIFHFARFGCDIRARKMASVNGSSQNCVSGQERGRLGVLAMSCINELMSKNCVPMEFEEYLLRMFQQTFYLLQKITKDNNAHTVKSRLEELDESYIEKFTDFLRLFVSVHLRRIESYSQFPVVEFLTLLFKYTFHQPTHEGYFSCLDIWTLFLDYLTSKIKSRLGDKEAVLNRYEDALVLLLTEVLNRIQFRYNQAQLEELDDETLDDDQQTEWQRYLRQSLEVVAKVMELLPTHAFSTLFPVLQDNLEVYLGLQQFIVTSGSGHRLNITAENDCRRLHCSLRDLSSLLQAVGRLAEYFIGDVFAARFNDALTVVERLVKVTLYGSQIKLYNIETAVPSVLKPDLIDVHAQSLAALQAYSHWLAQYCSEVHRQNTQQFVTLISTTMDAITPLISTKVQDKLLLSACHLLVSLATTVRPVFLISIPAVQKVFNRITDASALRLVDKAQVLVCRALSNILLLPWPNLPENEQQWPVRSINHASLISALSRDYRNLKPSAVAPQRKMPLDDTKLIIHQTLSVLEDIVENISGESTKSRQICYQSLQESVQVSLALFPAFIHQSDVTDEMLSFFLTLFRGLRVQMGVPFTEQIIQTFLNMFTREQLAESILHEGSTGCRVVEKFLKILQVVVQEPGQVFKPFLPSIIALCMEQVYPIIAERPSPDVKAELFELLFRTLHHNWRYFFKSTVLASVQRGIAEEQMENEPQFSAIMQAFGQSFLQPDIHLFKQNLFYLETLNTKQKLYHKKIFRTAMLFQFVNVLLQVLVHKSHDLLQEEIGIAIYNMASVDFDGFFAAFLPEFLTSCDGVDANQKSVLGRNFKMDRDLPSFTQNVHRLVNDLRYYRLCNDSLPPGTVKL", "log2 fold change": -0.148},
      {"target": "TUBA4A (UniProt P68366)", "log2 fold change": 0.008},
      {"target": "TRMT10C (UniProt Q7L0Y3)", "log2 fold change": -0.066},
      {"target": "TMEM120A (UniProt Q9BXJ8)", "sequence (Q9BXJ8 whole entry, looked up)": "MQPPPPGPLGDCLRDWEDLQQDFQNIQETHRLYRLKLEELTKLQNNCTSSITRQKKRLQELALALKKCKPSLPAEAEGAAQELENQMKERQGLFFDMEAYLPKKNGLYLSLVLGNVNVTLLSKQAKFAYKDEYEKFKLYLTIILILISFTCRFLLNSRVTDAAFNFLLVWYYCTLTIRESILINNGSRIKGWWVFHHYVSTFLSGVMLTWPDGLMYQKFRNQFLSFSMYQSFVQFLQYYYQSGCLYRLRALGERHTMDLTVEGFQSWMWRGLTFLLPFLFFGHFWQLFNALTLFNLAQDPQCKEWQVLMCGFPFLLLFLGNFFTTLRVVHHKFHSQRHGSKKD", "log2 fold change": -0.038},
      {"target": "UBXN10 (UniProt Q96LJ8)", "log2 fold change": 0.141},
      {"target": "TNPO1 (UniProt Q92973)", "log2 fold change": -0.128},
      {"target": "UFL1 (UniProt O94874)", "log2 fold change": -0.009},
      {"target": "VTI1B (UniProt Q9UEU0)", "sequence (Q9UEU0 whole entry, looked up)": "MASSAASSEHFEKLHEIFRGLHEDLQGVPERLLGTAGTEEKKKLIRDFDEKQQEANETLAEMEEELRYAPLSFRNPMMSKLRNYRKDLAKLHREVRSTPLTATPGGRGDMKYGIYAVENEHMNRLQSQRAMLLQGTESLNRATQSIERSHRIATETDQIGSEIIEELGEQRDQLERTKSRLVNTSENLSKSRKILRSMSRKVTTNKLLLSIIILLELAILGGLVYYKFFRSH", "log2 fold change": 0.015},
      {"target": "VKORC1 (UniProt Q9BQB6)", "log2 fold change": 0.013},
      {"target": "VPS52 (UniProt Q8N1B4)", "log2 fold change": -0.086},
      {"target": "UBE3D (UniProt Q7Z6J8)", "log2 fold change": -0.001},
      {"target": "VPS33B (UniProt Q9H267)", "log2 fold change": -0.158},
      {"target": "USP48 isoform 8 (UniProt Q86UV5)", "log2 fold change": -0.362},
      {"target": "UBE2S (UniProt Q16763)", "sequence (Q16763 whole entry, looked up)": "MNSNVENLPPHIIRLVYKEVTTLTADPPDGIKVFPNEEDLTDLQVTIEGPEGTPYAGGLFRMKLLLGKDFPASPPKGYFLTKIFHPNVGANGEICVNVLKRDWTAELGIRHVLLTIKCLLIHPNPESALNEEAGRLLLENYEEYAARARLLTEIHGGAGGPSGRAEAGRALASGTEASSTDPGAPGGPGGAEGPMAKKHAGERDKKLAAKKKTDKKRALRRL", "log2 fold change": -0.017},
      {"target": "TMTC3 (UniProt Q6ZXV5)", "log2 fold change": 0}
    ]},
    {"compound": "Cc1nc(Nc2ncc(C(=O)Nc3c(C)cccc3Cl)s2)cc(N2CCN(CCO)CC2)n1 [dasatinib]", "assay": "log2 fold change, soluble protein after heating vs DMSO (PISA); higher = thermal stabilisation; K562 cells, 10 uM, 30 min; active = over 0.2 and 3.5 SD of the protein, either way, in both replicates (recomputed)", "procedure,_shortened": "as §1", "values": [
      {"target": "TMEM8A (UniProt Q9HCN3)", "log2 fold change": -0.409},
      {"target": "UBAP2L isoform 1 (UniProt Q14157)", "log2 fold change": 0.058},
      {"target": "UBE4A isoform 2 (UniProt Q14139)", "log2 fold change": -0.196},
      {"target": "XPNPEP1 isoform 3 (UniProt Q9NQW7)", "log2 fold change": -0.086},
      {"target": "UTP14A (UniProt Q9BVJ6)", "log2 fold change": 0.07},
      {"target": "VAMP7 (UniProt P51809)", "log2 fold change": 0.002},
      {"target": "WDR4 (UniProt P57081)", "log2 fold change": -0.013},
      {"target": "TOP2A isoform 4 (UniProt P11388)", "log2 fold change": 0.102},
      {"target": "UBA1 (UniProt P22314)", "log2 fold change": -0.216},
      {"target": "WDHD1 (UniProt O75717)", "log2 fold change": -0.076},
      {"target": "WDR61 (UniProt Q9GZS3)", "log2 fold change": 0.007},
      {"target": "VTI1A (UniProt Q96AJ9)", "log2 fold change": 0.004},
      {"target": "VPS8 (UniProt Q8N3P4)", "log2 fold change": -0.107},
      {"target": "USO1 isoform 2 (UniProt O60763)", "log2 fold change": -0.052},
      {"target": "TSFM (UniProt P43897)", "log2 fold change": -0.143},
      {"target": "TMEM9 (UniProt Q9P0T7)", "log2 fold change": -0.087},
      {"target": "UBAP1 isoform 4 (UniProt Q9NZ09)", "log2 fold change": -0.086},
      {"target": "VPS50 (UniProt Q96JG6)", "log2 fold change": "-0.257 (active)"},
      {"target": "UNC119B (UniProt A6NIH7)", "log2 fold change": 0.069},
      {"target": "XPO6 (UniProt Q96QU8)", "log2 fold change": -0.109},
      {"target": "TUBA4A (UniProt P68366)", "log2 fold change": -0.102},
      {"target": "TRMT10C (UniProt Q7L0Y3)", "log2 fold change": -0.181},
      {"target": "TMEM120A (UniProt Q9BXJ8)", "log2 fold change": 0.046},
      {"target": "UBXN10 (UniProt Q96LJ8)", "log2 fold change": -0.032},
      {"target": "TNPO1 (UniProt Q92973)", "log2 fold change": -0.067},
      {"target": "UFL1 (UniProt O94874)", "log2 fold change": -0.165},
      {"target": "VTI1B (UniProt Q9UEU0)", "log2 fold change": -0.011},
      {"target": "VKORC1 (UniProt Q9BQB6)", "log2 fold change": -0.049},
      {"target": "VPS52 (UniProt Q8N1B4)", "log2 fold change": -0.071},
      {"target": "UBE3D (UniProt Q7Z6J8)", "log2 fold change": -0.071},
      {"target": "VPS33B (UniProt Q9H267)", "log2 fold change": -0.209},
      {"target": "USP48 isoform 8 (UniProt Q86UV5)", "log2 fold change": -0.139},
      {"target": "UBE2S (UniProt Q16763)", "log2 fold change": 0.001},
      {"target": "TMTC3 (UniProt Q6ZXV5)", "log2 fold change": -0.055}
    ]}
  ]
}
